Active and inactive are the calls of the source. The calls were made as follows: active = hit-call score of the fitted dose curve at least 0.9, where 1 is the maximum; inactive = score below 0.9.

Common to all, as to details: mRNA level, 48 h; actives raise or lower the signal
Read-out in assay [1]: Heat shock 70 kDa protein 1 (HSPA1A), gene 3303
As to the kind of experiment: LTEA_HepaRG_HSPA1A: Life Technologies and Expression Analysis (LTEA) Assay for Heat shock 70 kDa protein 1 (HSPA1A) using HepaRG (AID 2283502). The essentials:
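Cells were plated and cultured for 48 h, then switched to serum-free induction medium. Chemicals were added at eight half-log concentrations up to 100 uM for 48 h. RNA was then isolated and HSPA1A measured by qRT-PCR with bidirectional curve fitting against DMSO.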

Read-out in assay [2]: Hypoxia-inducible factor 1-alpha (Homo sapiens) (UniProt Q16665)
As to the kind of experiment: LTEA_HepaRG_HIF1A: Life Technologies and Expression Analysis (LTEA) Assay for Hypoxia-inducible factor 1 (HIF1A) Trancription factor using HepaRG (AID 2283503). In short, it runs like this:
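HIF1A transcript level read by qRT-PCR (ACTB, GAPDH, POLR2A normalization) after 48 h chemical exposure of HepaRG cultures. Eight half-log concentrations, top 100 uM, 0.5% DMSO vehicle, duplicates; bidirectional curve fit against DMSO baseline.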

Read-out in assay [3]: 3-Hydroxy-3-Methylglutaryl-CoA Synthase 2 (HMGCS2), HMGCS2 (gene 3158)
As to the kind of experiment: LTEA_HepaRG_HMGCS2: Life Technologies and Expression Analysis (LTEA) Assay for 3-Hydroxy-3-Methylglutaryl-CoA Synthase 2 (HMGCS2) using HepaRG (AID 2283504). The essentials: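 qRT-PCR read-out of HMGCS2 transcript, normalised to three housekeeping genes, in HepaRG cells after 48 h chemical exposure. Eight-point curves from 100 uM, half-log dilutions, 0.5% DMSO vehicle; gain or loss fitted relative to DMSO baseline.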

Read-out in a further assay: HGF (gene 3082)
As to the kind of experiment: LTEA_HepaRG_HGF: Life Technologies and Expression Analysis (LTEA) Assay for Hepatocyte Growth Facto (HGF) using HepaRG (AID 2283505). In short, it runs like this:
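HepaRG, 48 h dosing, 8-pt half-log series from 100 uM in 0.5% DMSO, duplicates. Readout: TaqMan qRT-PCR of HGF mRNA, housekeeping-normalized; bidirectional curve fit vs DMSO baseline.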

Read-out in assay [4]: Insulin Like Growth Factor 1 (IGF1), IGF1 (gene 3479)
Briefly: LTEA_HepaRG_IGF1: Life Technologies and Expression Analysis (LTEA) Assay for Insulin Like Growth Factor 1 (IGF1) using HepaRG (AID 2283506). In short, it runs like this:
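Cells are thawed, plated and cultured 48 h, then exposed in duplicate to chemical (highest 100 uM, half-log steps, 0.5% DMSO) for another 48 h. Total RNA is analysed by Fluidigm qRT-PCR for IGF1 expression relative to vehicle.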

Read-out in assay [5]: Intercellular Adhesion Molecule 1 (ICAM1), ICAM1 (gene 3383)
As to the kind of experiment: LTEA_HepaRG_ICAM1: Life Technologies and Expression Analysis (LTEA) Assay for Intercellular Adhesion Molecule 1 (ICAM1) using HepaRG (AID 2283507). In short, it runs like this: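 HepaRG, 48 h exposure, 8-pt half-log series from 100 uM, 0.5% DMSO vehicle, duplicates. Readout: TaqMan qRT-PCR mRNA, housekeeping-normalized (ACTB/GAPDH/POLR2A). Bidirectional curve fit vs DMSO baseline.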

Read-out in assay [6]: Insulin-like growth factor-binding protein 1 (IGFBP1), IGFBP1 (gene 3484)
Briefly: LTEA_HepaRG_IGFBP1: Life Technologies and Expression Analysis (LTEA) Assay for Insulin-like growth factor-binding protein 1 (IGFBP1) using HepaRG (AID 2283508). In short, it runs like this: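 qRT-PCR mRNA read-out (TaqMan, Fluidigm array), normalised to three housekeeping genes; HepaRG cells, 48 h exposure, 8-pt half-log series from 100 uM, 0.5% DMSO vehicle; bidirectional curve fit vs DMSO baseline.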

Read-out in assay [7]: Interleukin 6 (IL6), IL6 (gene 3569)
As to the kind of experiment: LTEA_HepaRG_IL6: Life Technologies and Expression Analysis (LTEA) Assay for Interleukin 6 (IL6) using HepaRG (AID 2283509). The essentials:
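Transcript levels, normalized to three housekeeping genes, were quantified by qRT-PCR after 48 h chemical treatment of HepaRG cells. Eight-point half-log series from 100 uM in 0.5% DMSO, duplicates. Fitted both directions against DMSO baseline.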

Read-out in assay [8]: Interleukin 6 Receptor (IL6R), IL6R (gene 3570)
Briefly: LTEA_HepaRG_IL6R: Life Technologies and Expression Analysis (LTEA) Assay for Interleukin 6 Receptor (IL6R) using HepaRG (AID 2283510). The essentials: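 Cells were thawed, plated and cultured 48 h, then medium was changed to serum-free induction medium. Chemicals were added in duplicate (100 uM top, half-log steps, 0.5% DMSO) for 48 h. Lysates were analyzed by qRT-PCR for IL6R expression.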

Read-out in assay [9]: Potassium channel subfamily K member 1 (KCNK1), KCNK1 (gene 3775)
Briefly: LTEA_HepaRG_KCNK1: Life Technologies and Expression Analysis (LTEA) Assay for Potassium channel subfamily K member 1 (KCNK1) using HepaRG (AID 2283511). The essentials: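 KCNK1 transcript measured by TaqMan qRT-PCR against three housekeeping genes, after HepaRG cells were treated 48 h with eight half-log concentrations (top 100 uM, 0.5% DMSO). Curves fitted bidirectionally relative to vehicle.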

Read-out in assay [10]: Keratin 19 (KRT19), KRT19 (gene 3880)
As to the kind of experiment: LTEA_HepaRG_KRT19: Life Technologies and Expression Analysis (LTEA) Assay for Keratin 19 (KRT19) using HepaRG (AID 2283512). The essentials: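 HepaRG, 48 h chemical exposure, 8-pt half-log CRC from 100 uM, 0.5% DMSO vehicle, duplicates. Readout: TaqMan qRT-PCR of KRT19 mRNA, housekeeping-normalized (ACTB/GAPDH/POLR2A). Bidirectional fit vs DMSO baseline.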

Read-out in assay [11]: JUN Transcription Factor, JUN (gene 3725)
Briefly: LTEA_HepaRG_JUN: Life Technologies and Expression Analysis (LTEA) Assay for JUN Transcription Factor using HepaRG (AID 2283513). The essentials:
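Read-out is JUN transcript level by TaqMan qRT-PCR, normalized to ACTB, GAPDH and POLR2A, after 48 h chemical treatment of HepaRG cells. Concentration-response spanned eight half-log points up to 100 uM in 0.5% DMSO.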

Read-out in assay [12]: Lipase C (LIPC), LIPC (gene 3990)
Briefly: LTEA_HepaRG_LIPC: Life Technologies and Expression Analysis (LTEA) Assay for Lipase C (LIPC) using HepaRG (AID 2283514). In short, it runs like this:
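LIPC expression was quantified by qRT-PCR against three housekeeping genes (ACTB, GAPDH, POLR2A). Differentiated human HepaRG cells received eight half-log doses (top 100 uM, 0.5% DMSO) in duplicate for 48 h; fitting bidirectional relative to DMSO.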

Read-out in assay [13]: Lipoprotein lipase (LPL), LPL (gene 4023)
Briefly: LTEA_HepaRG_LPL: Life Technologies and Expression Analysis (LTEA) Assay for Lipoprotein lipase (LPL) using HepaRG (AID 2283515). The essentials: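 LPL transcript levels quantified by TaqMan qRT-PCR against three housekeeping genes after 48 h chemical treatment of HepaRG cells. Eight-point half-log series from 100 uM in 0.5% DMSO, tested in duplicate; bidirectional fitting versus vehicle.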

Read-out in assay [14]: MicroRNA 122 (MIR122), gene 406906
Briefly: LTEA_HepaRG_MIR122: Life Technologies and Expression Analysis (LTEA) Assay for MicroRNA 122 (MIR122) using HepaRG (AID 2283516). Also: the transcript read is the microRNA miR-122. In short, it runs like this:
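Human liver HepaRG cultures receive test chemicals for 48 h at eight half-log concentrations from 100 uM. Expression is quantified by qRT-PCR with ACTB/GAPDH/POLR2A normalization and fitted bidirectionally against 0.5% DMSO.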

Read-out in assay [15]: matrix metalloproteinase-10 (MMP10), MMP10 (gene 4319)
As to the kind of experiment: LTEA_HepaRG_MMP10: Life Technologies and Expression Analysis (LTEA) Assay for matrix metalloproteinase-10 (MMP10) using HepaRG (AID 2283517). The essentials:
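Expression measured by TaqMan qRT-PCR with ACTB/GAPDH/POLR2A normalisation after 48 h chemical exposure of HepaRG cells. Eight half-log concentrations, top 100 uM, 0.5% DMSO vehicle, duplicates; gain or loss fitted against vehicle.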

Read-out in a further assay: MYC, MYC (gene 4609)
As to the kind of experiment: LTEA_HepaRG_MYC: Life Technologies and Expression Analysis (LTEA) Assay for MYC using HepaRG (AID 2283518). The essentials:
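qRT-PCR read-out of MYC transcript (Fluidigm TaqMan, housekeeping-normalized) after 48 h chemical exposure of HepaRG cells; eight concentrations, top 100 uM, half-log steps. Bidirectional curve fitting against 0.5% DMSO vehicle baseline.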

Read-out in assay [16]: matrix metalloproteinase-3 (MMP3), MMP3 (gene 4314)
As to the kind of experiment: LTEA_HepaRG_MMP3: Life Technologies and Expression Analysis (LTEA) Assay for matrix metalloproteinase-3 (MMP3) using HepaRG (AID 2283519). The essentials:
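Fluidigm-based TaqMan qRT-PCR, normalized to ACTB, GAPDH and POLR2A and fitted bidirectionally versus 0.5% DMSO, measured transcript levels. Treatment: duplicate 48 h exposures of HepaRG cells, ~100,000/well, to eight half-log concentrations topping at 100 uM.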

Read-out in assay [17]: Paternally Expressed 10 (PEG10), PEG10 (gene 23089)
As to the kind of experiment: LTEA_HepaRG_PEG10: Life Technologies and Expression Analysis (LTEA) Assay for Paternally Expressed 10 (PEG10) using HepaRG (AID 2283520).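 As to AC50: PEG10 transcript by qRT-PCR normalised to ACTB GAPDH and POLR2A.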 In short, it runs like this:
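Human HepaRG cultures are dosed for 48 h across an eight-point half-log series starting at 100 uM, with 0.5% DMSO as vehicle and baseline. Gain or loss of PEG10 transcript is measured by qRT-PCR and fitted in both directions.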

Read-out in assay [18]: Nuclear factor NF-kappa-B p105 subunit (Homo sapiens) (UniProt P19838)
As to the kind of experiment: LTEA_HepaRG_NFKB1: Life Technologies and Expression Analysis (LTEA) Assay for Nuclear Factor Kappa B Subunit 1 (NFKB1) using HepaRG (AID 2283521).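 Also: TaqMan qRT-PCR transcript normalised to ACTB GAPDH and POLR2A housekeeping genes.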 The essentials:
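Differentiated human HepaRG cells were exposed for 48 h in serum-free induction medium to eight concentrations (top 100 uM, half-log steps, 0.5% DMSO), in duplicate. NFKB1 mRNA was measured by TaqMan qRT-PCR, normalized to ACTB/GAPDH/POLR2A, and fitted bidirectionally against DMSO.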

Sequence of Hypoxia-inducible factor 1-alpha (Homo sapiens) (Q16665 whole entry, looked up): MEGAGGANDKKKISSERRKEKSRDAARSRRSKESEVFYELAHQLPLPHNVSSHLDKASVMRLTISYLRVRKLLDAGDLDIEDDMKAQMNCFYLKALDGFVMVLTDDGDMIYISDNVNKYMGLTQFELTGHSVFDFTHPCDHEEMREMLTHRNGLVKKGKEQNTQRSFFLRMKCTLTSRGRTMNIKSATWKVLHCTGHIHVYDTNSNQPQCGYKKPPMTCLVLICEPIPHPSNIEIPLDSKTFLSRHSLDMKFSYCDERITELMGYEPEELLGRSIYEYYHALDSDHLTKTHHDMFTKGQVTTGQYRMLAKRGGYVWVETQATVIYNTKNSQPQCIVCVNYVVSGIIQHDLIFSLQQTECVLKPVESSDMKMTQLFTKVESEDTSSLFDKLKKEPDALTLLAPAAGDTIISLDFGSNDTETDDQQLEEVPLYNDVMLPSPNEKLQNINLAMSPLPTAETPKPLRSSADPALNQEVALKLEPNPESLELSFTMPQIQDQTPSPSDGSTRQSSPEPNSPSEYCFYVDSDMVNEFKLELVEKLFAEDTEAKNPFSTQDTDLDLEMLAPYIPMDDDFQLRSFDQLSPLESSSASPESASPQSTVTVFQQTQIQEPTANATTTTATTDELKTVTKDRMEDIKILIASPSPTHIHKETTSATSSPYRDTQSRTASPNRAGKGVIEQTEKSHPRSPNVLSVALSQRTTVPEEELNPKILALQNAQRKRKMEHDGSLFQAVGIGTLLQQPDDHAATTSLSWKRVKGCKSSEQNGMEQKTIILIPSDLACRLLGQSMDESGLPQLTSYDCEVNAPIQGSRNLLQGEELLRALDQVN
Sequence of Nuclear factor NF-kappa-B p105 subunit (Homo sapiens) (P19838 whole entry, looked up): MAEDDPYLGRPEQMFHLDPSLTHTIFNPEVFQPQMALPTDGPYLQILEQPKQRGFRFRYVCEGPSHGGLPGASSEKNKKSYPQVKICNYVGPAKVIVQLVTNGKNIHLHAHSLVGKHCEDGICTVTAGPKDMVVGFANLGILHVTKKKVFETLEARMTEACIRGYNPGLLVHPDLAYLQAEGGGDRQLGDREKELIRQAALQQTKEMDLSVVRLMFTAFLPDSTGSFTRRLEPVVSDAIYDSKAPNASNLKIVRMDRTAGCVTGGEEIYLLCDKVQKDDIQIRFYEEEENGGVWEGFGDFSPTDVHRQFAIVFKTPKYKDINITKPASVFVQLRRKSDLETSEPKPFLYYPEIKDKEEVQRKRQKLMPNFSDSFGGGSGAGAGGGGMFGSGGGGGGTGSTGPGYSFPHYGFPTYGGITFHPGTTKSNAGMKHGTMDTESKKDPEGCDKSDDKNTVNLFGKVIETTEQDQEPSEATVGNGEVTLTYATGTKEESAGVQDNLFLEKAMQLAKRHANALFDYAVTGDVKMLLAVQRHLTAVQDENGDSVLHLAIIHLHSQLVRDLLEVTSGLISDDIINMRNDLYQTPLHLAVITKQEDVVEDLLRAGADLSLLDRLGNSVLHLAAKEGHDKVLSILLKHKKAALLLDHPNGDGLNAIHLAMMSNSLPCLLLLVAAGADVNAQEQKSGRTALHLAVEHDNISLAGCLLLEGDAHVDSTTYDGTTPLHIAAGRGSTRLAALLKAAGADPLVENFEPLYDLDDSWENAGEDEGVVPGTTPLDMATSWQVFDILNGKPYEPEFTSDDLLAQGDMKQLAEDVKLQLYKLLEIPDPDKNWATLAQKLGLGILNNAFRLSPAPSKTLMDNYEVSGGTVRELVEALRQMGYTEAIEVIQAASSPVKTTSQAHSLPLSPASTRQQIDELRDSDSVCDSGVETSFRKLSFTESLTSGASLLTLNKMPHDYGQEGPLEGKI

Turning to `C=C(C)[C@H]1Cc2c(ccc3c2O[C@@H]2COc4cc(OC)c(OC)cc4[C@@H]2C3=O)O1`, the concentration at half-maximal activity (AC50) (commonly the concentration giving half of the maximal activity seen) was 28.9 µM (active) in [1]; 23.8 µM (active) in assay [2]; 1.7 µM (active) in assay [3]; 22.8 µM (active) with HGF (gene 3082); 1.03 µM (active) in assay [4]; 2.14 µM (active) in assay [5]. Further, the half-maximal activity concentration (AC50) in assay [6] is 2.9 µM (active); in assay [7], 1.44 µM (active); in assay [9], 16.6 µM (active); in [10], 0.654 µM (active); in assay [11], 17.8 µM (active); in [12] it was 12.7 µM (active). Further, the AC50 in [13] was 2.16 µM (active); in [14], 1.32 µM (active); in assay [15] it was 17.7 µM (active); in the assay with MYC, MYC (gene 4609), 6.64 µM (active); in assay [16], 14.3 µM (active); in assay [17], 0.173 µM (active). In addition, the compound was classed as inactive in [8] and in [18].
For the compound `COP(=O)(OC)OC(Br)C(Cl)(Cl)Br` (stereo unspecified), the outcome (in assay [1]; in [2]; in [3]; with HGF (gene 3082); in assay [4]; in assay [5]) was inactive. In addition, the result in [6], in assay [8], in assay [9], in assay [10], in assay [12] and in [13] was inactive. Moreover, the outcome in assay [15] is “inactive”; with MYC, MYC (gene 4609), “inactive”; in [16] it was “inactive”; in assay [17], “inactive”. In addition, the AC50 in [7] was 50 µM (active).
Take `CCOP(=O)(NC(C)C)Oc1ccc(SC)c(C)c1` (stereo unspecified): the call (in assay [1]; in [2]; in the assay with HGF (gene 3082); in assay [5]; in [7]; in assay [8]) was inactive. Moreover, the result in [9], in [10], in assay [11], in assay [12], in assay [13] and in assay [14] was inactive. The outcome in [15] was “inactive”; in the assay with MYC, MYC (gene 4609), “inactive”; in assay [16], “inactive”; in [18], “inactive”. In addition, the half-maximal activity concentration (AC50) in assay [3] is 18.8 µM (active); in assay [4], 50 µM (active); in assay [17], 50 µM (active).

These data come from PubChem BioAssay (EPA / NIEHS).
